# Results as given in PubChem BioAssay AID605 (National Center for Advancing Translational Sciences (NCATS), 2007).
# In all, about 71,000 compounds went through this assay and about 35 (0.05%) were called active. Calls come from the whole dose curve; as a rule, active = well fitted curve in the direction sought with a large enough effect; inconclusive = small, poorly fitted or top-dose-only effect, or effect the other way; inactive = flat fitted curve, though single readings scatter. Only a sample is shown.
# Biological target: tRNA threonylcarbamoyladenosine biosynthesis protein TsaE (Escherichia coli (strain K12)) (UniProt P0AF67)
# Test: qHTS Assay for Inhibitors of YjeE
# Settings: purified YjeE enzyme, qHTS inhibition assay
# Description: NIH Molecular Libraries Screening Centers Network [MLSCN]
# NIH Chemical Genomics Center [NCGC]
# Assay Provider: Eric Brown, McMaster University
# YjeE is an essential E.coli protein of unknown function that binds adenosine diphosphate (ADP). A complex of YjeE and BODIPY Texas Red-labeled ADP probe (Invitrogen, catalog number A22359) is incubated with library members. Inhibitors of YjeE-ADP binding are detected by a decrease in the fluorescence polarization (FP) of the fluorophore. Purified YjeE was supplied by Chand Mangat and Eric Brown, McMaster University.
# NCGC Assay Protocol Summary:
# 2 uM probe/10 uM YjeE in columns 1, 2, 5-48. Titration of ADP control (from 40 mM, then 1:2) pin-transferred to top half of column 2. Column 1 and bottom half of column 2 are neutral.
# Two and a half uL of reagents were dispensed to 1536-well Greiner black plates. Compounds and controls (20 nL) were transferred via Kalypsys PinTool. The plates were incubated for 15 min at room temperature, and then read on ViewLux (Perkin-Elmer) High-throughput CCD imager using BODIPY polarization filter set and 30 seconds exposure time. During dispense, reagent bottle was kept submerged into 4 deg C water bath and all liquid lines were covered with aluminum foil to minimize probe and protein degradation.
# Keywords: NIH Roadmap, MLSCN, MLI, MLSMR, qHTS, NCGC, YjeE
row,Structure (SMILES),outcome
1,CCCCC(CC)CN (stereo not given),inactive
2,Cc1ccccc1Nc1nc(N)nc(CN2CCN(c3ccccn3)CC2)n1,inactive
3,COc1c(F)c(F)c(-c2csc(N)n2)c(F)c1F,inactive
4,COC(=O)[C@H]1C[C@@H]1[C@H](NC(=O)Oc1ccc(F)cc1)c1ccccc1,inactive
5,COC(=O)C(C)C1Sc2ccccc2NC1=O (stereo not given),inactive
6,CC(C)(CNCC(O)c1ccccc1)N1CCOCC1 (stereo not given),inactive
7,Cc1cnc(CNc2ncncc2-c2ccccc2Cl)cn1,inactive
8,COc1ccc(C2C3=C(OC(C)=O)c4ccccc4C3=Nc3c2c(=O)n(C)c(=O)n3C)cc1 (stereo not given),inactive
9,Cn1c(-c2ccc(C(=O)c3ccccc3)s2)nc2ccccc21,inactive
10,COc1ccccc1-c1nc(C(F)(F)F)c(OC)o1,inactive
11,Nc1nc(N)c2[nH]c(CNc3ccc(C(=O)O)cc3)nc2n1,inactive
12,CCCc1nc2ccccc2c(=O)n1/N=C/c1ccc(O)c(O)c1,inactive
13,CC(C)[C@@H](CC(=O)N[C@@H]1CCNC[C@H]1C(=O)N[C@H](CC(=O)N[C@@H](CCC(=O)O)CC(=O)O)Cc1ccccc1)NC(=O)C[C@H](CO)NC(=O)[C@@H]1CNCC[C@H]1N,inactive
14,COc1ccc2nc(NC3=NCN(CC4CCCO4)CN3)nc(C)c2c1 (stereo not given),inactive
15,Cc1cc(OCC(=O)O)c(Cl)cc1Cl,inactive
16,Cc1cc(NC(=O)COC(=O)c2ccc(F)c(S(=O)(=O)N3CCOCC3)c2)no1,inactive
17,COc1ccc(C(=O)CSc2nccc(=O)[nH]2)cc1,inactive
18,CCOC(=O)c1ccc(NC(=O)CS(=O)(=O)c2cn(CC)c3ccccc23)cc1,inactive
19,Cc1cc(=O)[nH]c(SCC(N)=O)c1C#N,inactive
20,CSCCC(NC(=O)c1ccc(=O)n(C)n1)c1nc2ccccc2[nH]1 (stereo not given),inactive
21,O=C(NCc1ccc(Cl)cc1)c1cc2c(nc3sccn32)s1,inactive
22,CC(C)(C)NCC[C@@H](O)c1cc(C(F)(F)F)nc2c(C(F)(F)F)cccc12,inactive

row,Structure (SMILES),outcome
1,COc1nc(Oc2ccc(=O)n(C)n2)nc(N(C)C)n1,inactive
2,CCCCNC(=O)CSc1nccn1Cc1ccccc1,inactive
3,C1CCC2OC2C1 (stereo not given),inactive
4,O=c1c(-c2cc(F)cc(F)c2)nc2cnc(Oc3ccccc3)nc2n1C[C@H]1CCCO1,inactive
5,CCOC(=O)c1ccc(NC(=O)CSc2nnc(COc3ccccc3OC)n2C)cc1,inactive
6,C[C@]1(C(=O)NCCc2c[nH]c3ccccc23)C=C[C@@H](Cc2ccccc2)N1C(=O)c1ccccc1,inactive
7,N#Cc1ccc(C(c2nnnn2CCc2ccccc2)N2CCCCCC2)cc1 (stereo not given),inactive
8,COc1ccc(N2C(=O)C3CCCN3C2c2cccs2)cc1 (stereo not given),inactive
9,COc1ccc(C)cc1S(=O)(=O)NC1CCCCC1,inactive
10,O=C1c2oc3ccccc3c(=O)c2C(c2cccc(O)c2)N1c1ccccn1 (stereo not given),inactive
11,CC(=O)CC(C)C,inactive
12,COC(=O)N1CCC2(CCCN(Cc3ccccc3OC)C2)CC1,inactive
13,COc1ccc(OC)c(Nc2nc(-c3ccc(O)c(O)c3)cs2)c1,inactive
14,FC(F)(F)c1ccccc1-c1cc(NCc2ccccc2)ncn1,inactive
15,CN1[C@@H]2CC[C@H]1CC(NC(=O)c1nn(C)c3ccccc13)C2 (stereo not given in full),inactive
16,C[C@]12CC[C@@H]3C(=CCc4cc(O)ccc43)[C@@H]1CCC2=O,inactive
17,Cc1cc(=O)n(C)c(=O)n1CCCNc1ccccc1,inactive
18,CC(C)c1ccc2c([Si](C)(C)C)c3c(nc2c1)-c1cccc(=O)n1C3,inactive
19,COc1ccc(N2C(=O)CCC(C(=O)N(C)C3CCCCC3)C2c2ccc(OC)c(OC)c2)cc1 (stereo not given),inactive
20,C[N+](C)(CCCCCC[N+](C)(C)CCCN1C(=O)c2cccc3cccc(c23)C1=O)CCCN1C(=O)c2cccc3cccc(c23)C1=O,inactive
21,COc1ccc(Cl)cc1S(=O)(=O)N1CCN(CC(=O)C(C)(C)C)CC1,inactive
22,CN1CCN(S(=O)(=O)c2ccc3[nH]cc(C(=O)O)c(=O)c3c2)CC1,inactive

row,Structure (SMILES),outcome
1,Cc1ccc(C)c(N2CCN(C(=O)CCc3nc4ccccc4[nH]3)CC2)c1,inactive
2,O=Cc1c(Cl)cccc1Cl,inactive
3,COc1cccc(N(CC(=O)Nc2cccc(N(C)S(C)(=O)=O)c2)S(C)(=O)=O)c1,inactive
4,COc1ccccc1NC1=NC2(CCCC2)N=C(N)N1,inactive
5,CCOc1ccc2[nH]c(=O)c(C(c3nnnn3CCOC)N3CCOCC3)cc2c1 (stereo not given),inactive
6,COC(=O)C1(C)C=CC2(CCCCC2)N1C(C)=O (stereo not given),inactive
7,CC/C=C/C/C=C/C/C=C/CCCCCCCC(=O)OCC,inactive
8,O=C(OC(C(=O)NC1CCCC1)c1ccc(F)cc1)c1ccno1 (stereo not given),inactive
9,O=c1cnc2cnc(Nc3ccccc3)nc2n1Cc1ccc(F)cc1,inactive
10,COCCn1c(SCC(=O)Nc2cc(Cl)ccc2OC)nc2c(c1=O)SC(C)C2 (stereo not given),inactive
11,C=C(C)c1cccc(C(C)(C)NC(=O)N2CCN(c3ncccn3)CC2)c1,inactive
12,O=C(Cl)c1ccccc1[N+](=O)[O-],inactive
13,CCOC(=O)CN(C(=O)CN1CCOCC1)c1ccc(Br)cc1,inactive
14,CC(C)NC(=O)N1CC[C@@]2(CCCN(C(=O)c3ccco3)C2)C1,inactive
15,S=c1[nH]nc(SCc2ccccc2Cl)c2[nH]cnc12,inactive
16,CSc1cccc(NC(=O)CSc2ccccc2)c1,inactive
17,Cc1ccc2oc(=O)c3cnn(CC(=O)N4CCN(c5ccccn5)CC4)c3c2c1,inactive
18,O=C(CNS(=O)(=O)c1cccc(C(F)(F)F)c1)Nc1ccccc1F,inactive
19,COC(=O)[C@@]1(Cc2ccccc2)[C@H]2c3cc(C(=O)N4CCCC4)n(Cc4ccc(C)o4)c3C[C@H]2CN1C(=O)c1ccccc1,inactive
20,COc1ncc2nc(-c3ccc(Cl)cc3)c(=O)n(C)c2n1,inactive
21,CC(c1ccco1)N(C(=O)c1ccc(S(=O)(=O)N2CCCCC2)cc1)c1ccccn1 (stereo not given),inactive
22,CC(C)NS(=O)(=O)c1ccc(OCC(=O)Nc2ccc3c(c2)OCCO3)cc1,inactive

row,Structure (SMILES),outcome
1,Cc1ccc(-n2c(SCC(=O)Nc3ccc4c(c3)OCO4)nnc2-c2ccoc2C)cc1,inactive
2,CCOC(=O)NC(C(F)(F)F)(C(F)(F)F)P(=O)(c1ccccc1)c1ccccc1,inactive
3,CCCC(=O)N1c2ccc(-c3csc(N)n3)cc2CC1C (stereo not given),inactive
4,Cc1ccc(O)c(NC(=O)COc2cc(C)ccc2C)c1,inactive
5,COc1ccc(-c2nc3cnc(N(C)C)nc3n(Cc3cccs3)c2=O)cc1,inactive
6,O=C(Cl)c1ccc([N+](=O)[O-])cc1,inactive
7,Cc1cc(C)cc(N)c1,inactive
8,CCOC(=O)N1CCN(C(=O)C2CC(c3ccc(F)cc3)=NO2)CC1 (stereo not given),inactive
9,Cc1ccc2c(c1)N(CC(=O)N1CCCc3ccccc31)C(=O)C(C)O2 (stereo not given),inactive
10,CCOc1cccc(/C(O)=C2/C(=O)C(=O)N(CCOC)C2c2ccncc2)c1 (stereo not given),inactive
11,CC1CC(C)CN(CC(=O)Nc2ccc(S(N)(=O)=O)cc2)C1 (stereo not given),inactive
12,CN(c1ccc(C(=O)N2CCc3ccccc3C2)cc1)S(C)(=O)=O,inactive
13,COc1ccccc1N1CCN(C(=O)c2cc3c(-c4ccc(Cl)cc4)nn(C)c3s2)CC1,inactive
14,Cn1c(CC(=O)Nc2ccccc2)nnc1SCC(=O)c1ccccc1,inactive
15,Cc1nnc(NC2=NCCCCC2)o1,inactive
16,Cn1cc(-c2nc3cnc(N4CCNCC4)nc3n(CCc3ccccc3)c2=O)c2ccccc21,inactive
17,COc1cccc(Nc2ncc3ncc(=O)n(C4CC4)c3n2)c1,inactive
18,CNC(=O)C1(C)C=CC2(CCCCC2)N1C(C)=O (stereo not given),inactive
19,COc1ccccc1CNc1ncnc2ccc(-c3ccc4c(c3)OCO4)cc12,inactive
20,COC(=O)[C@@]1(Cc2ccc(OC)cc2)[C@H]2c3cc(C(=O)N4CCCC4)n(Cc4ccc(OC(F)(F)F)cc4)c3C[C@H]2CN1C(=O)c1ccccc1,inactive
21,O=C(O)c1cccc(S(=O)(=O)NCCO)c1,inactive
22,COc1ccc(N)c(C)c1,inactive

row,Structure (SMILES),outcome
1,O=C(Cn1ccc(=O)[nH]c1=O)Nc1ccc(C(=O)O)c(O)c1,inactive
2,COc1ccc(CC(=O)Nc2c3c(nn2-c2cccc(Cl)c2)CS(=O)C3)cc1 (stereo not given),inactive
3,COCCCN1C(=O)C(=O)/C(=C(/O)c2ccc3c(c2)CC(C)O3)C1c1cccnc1 (stereo not given),inactive
4,Cn1cc(-c2nc3cncnc3n(-c3ccccc3)c2=O)c2ccccc21,inactive
5,Cc1cc(Cl)c(S(=O)(=O)NCCC(=O)O)cc1OCC(N)=O,inactive
6,Cc1ccnc(SCCn2c(Br)nc3c2c(=O)[nH]c(=O)n3C)n1,inactive
7,CC(=NCc1ccc2c(c1)OCO2)C1=C(O)c2ccccc2C1=O,inactive
8,Cc1ccc2c(c1)sc1ncc(NC(=O)c3ccccc3)c(=O)n12,inactive
9,CCCCOc1ccc(Cl)cc1CSc1nncn1N,inactive
10,CCN(Cc1cc2cc(C)ccc2[nH]c1=O)S(=O)(=O)c1ccccc1,inactive
11,CSCC[C@H](NC(=O)NCCc1ccc(F)cc1)C(=O)O,inactive
12,O=C(Cn1cc2c(n1)CCCCC2)NCCN1CCOCC1,inactive
13,CC(=O)Nc1ccc(NC(=O)CN2CCCC(C)C2)c(Cl)c1 (stereo not given),inactive
14,COCCn1c(=O)c(-c2cccc(F)c2)nc2cncnc21,inactive
15,Oc1cc2c(cc1O)CN(C(=S)NCCc1ccc(Cl)cc1)CCC2,inactive
16,CN=C(NC#N)NCCSCc1nc[nH]c1C,inactive
17,COC(=O)c1nc(NC(=O)c2ccc(Cl)cc2)n[nH]1,inactive
18,NC(=O)CCCC1=NS(=O)(=O)c2ccccc2N1,inactive
19,COC(=O)c1c(NC(=O)CSc2nncs2)sc2c1CCCCC2,inactive
20,CC(=O)N(CC1CCCO1)C1(C(=O)NC2CCCC2)CCCCC1 (stereo not given),inactive
21,COc1ccc2[nH]cc(CCNc3nc(-c4cccc(NS(C)(=O)=O)c4)nc4ccccc34)c2c1,inactive
22,CCCCCN(C(=O)NC(=O)Nc1ccccc1OC)S(C)(=O)=O,inactive
